Data on 27 compounds can be found in PubChem BioAssay (NCI).

Structures are written as SMILES. About 83,000 compounds went through this panel and 20% of them were active in at least one assay; those are over-represented in the sample as a whole.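 Growth was measured after 48 h exposure to one concentration of compound in 96-well plates. Values under 10 count as active.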 Unmarked numbers belong to inactive results. Activity calls are given as the source filed them.

Test in all cases: NCI-60 one-dose screen, 48 h (100 = growth as untreated, 0 = no growth, -100 = all killed)
Holding throughout (conditions): 10 µM unless noted

Experiment [1] relates to NCI-H226 lung.
Experiment [2] deals with NCI-H322M lung.
Experiment [3] concerns HOP-62 NSCLC.
In experiment [4] the test system is NCI-H460 lung.
For experiment [5], the system named is HOP-92 NSCLC.
Experiment [6] relates to NCI-H522 lung.
In experiment [7] the test system is A549/ATCC NSCLC.
Experiment [8] deals with 786-0 renal.
Experiment [9] deals with COLO 205 colon.
In experiment [10] the test system is DU-145 prostate.

For `O=C(CN1C(=O)/C(=C/c2ccccc2)SC1=S)N1CCOCC1`, the growth in experiment [1] was 105%; in [2], 91.9%; in experiment [3], 97%; in experiment [4], 105%; in experiment [5] it was 102%; in experiment [6], 68.2%. In addition, the growth is 97.4% in experiment [7], 92.3% in experiment [8], 116% in [9] and 103% in experiment [10].

`Clc1ccc2oc3c(NCCCN4CCOCC4)c4ccccc4nc3c2c1`: the growth in experiment [1] was 16.4%; in experiment [2], 21.6%; in experiment [3], 43.5%; in experiment [4] it was 6.4% (active); in experiment [5], 33%; in [6], 28.2%. In addition, the growth is 25.1% in [7], 20% in experiment [8], 13.2% in [9] and 16.8% in experiment [10].

Take `COc1cc(OC)c(S(=O)(=O)NNC(=O)c2ccncc2)cc1C(=O)/C=C/c1ccc(C)cc1`: the growth was 89.5% in experiment [1]; 62.3% in [2]; 103% in [3]; 63.4% in experiment [4]; 42.1% in [5]; 84.9% in experiment [6]. In addition, the growth in experiment [7] was 93.4%; in experiment [8], 57.1%; in experiment [9], 99%; in experiment [10], 83.1%.

With `COc1cccc(NC2=CC(=O)C(C)=C(C)C2=O)c1`, the growth in experiment [1] is 97%; in [2], 102%; in [3] it was 106%; in [4], 101%; in [5], 104%; in [6], 49.8%. Moreover, the growth is 101% in [7], 95.8% in experiment [8], 103% in experiment [9] and 113% in experiment [10].

As for `COC(=O)c1ccc(NC(=S)N2CCc3ccc([N+](=O)[O-])cc3C2)cc1O`, the growth in [1] was 100%; in experiment [2], 101%; in experiment [3], 91.3%; in [4], 114%; in experiment [5] it was 99.7%; in [6], 99%. Moreover, the growth is 106% in [7], 109% in experiment [8], 105% in experiment [9] and 112% in experiment [10].

Regarding `COc1cccc(OC)c1-c1nnn(C)c1C(=S)N1CCN(c2ccc([N+](=O)[O-])cc2Cl)CC1`, the growth in experiment [1] is 88.6%; in experiment [2] it was 82.6%; in [3], 106%; in experiment [4] it was 101%; in experiment [5], 80.3%; in [6], 93.6%. For the same compound, the growth in [7] was 92.9%; in experiment [8], 92.1%; in [9], 107%; in experiment [10], 100%.

With `O=C(c1ccc(Cl)cc1)C1[C@H](c2ccc(Cl)cc2)[C@@H](c2ccccc2)NC12C(=O)Nc1ccc(Br)cc12` (stereo not given in full), the growth is 38.1% in [1]; 56.2% in [2]; 58.6% in experiment [3]; 8.65% (active) in experiment [4]; -1.5% (active) in [5]; 66% in experiment [6]. Also, the growth in experiment [7] is 29.2%; in [8], 24.6%; in [9], 55.9%; in experiment [10], 46.8%.

Consider `Cc1nc(-c2cc3ccccc3oc2=O)ccc1C(=O)/C=C/c1ccc(Cl)c(Cl)c1`, for which the growth in experiment [1] is 108%; in experiment [2] it was 104%; in experiment [3], 107%; in experiment [4], 100%; in [5], 95.4%; in experiment [6] it was 98.9%. In addition, the growth is 107% in experiment [7], 99.3% in [8], 113% in [9] and 102% in experiment [10].

Regarding `COc1cc(/C=C/C(=O)c2ccccc2)ccc1Oc1nc(NCCO)nc(N2CCOCC2)n1`, the growth was 107% in experiment [1]; 99.3% in experiment [2]; 90.1% in experiment [3]; 110% in experiment [4]; 90.9% in experiment [5]; 99.3% in experiment [6]. Besides, the growth in experiment [7] is 98.8%; in experiment [8], 105%; in [9], 116%; in [10], 104%.

With `O=C(CCN1C(=O)/C(=C/c2ccccc2)SC1=S)N1CCOCC1`, the growth in [1] is 104%; in experiment [2], 87.2%; in experiment [3], 114%; in [4], 99.3%; in experiment [5], 94.6%; in experiment [6] it was 58.3%. The growth was 101% in experiment [7], 82.6% in experiment [8], 119% in [9] and 77.3% in experiment [10].

Regarding `Clc1ccc(Cc2nnc3sc(-c4cccnc4)nn23)cc1`, the growth is 93% in experiment [1]; 87.8% in experiment [2]; 107% in experiment [3]; 103% in experiment [4]; 91.9% in experiment [5]; 89.5% in experiment [6]. For the same compound, the growth was 98.2% in experiment [7], 92.6% in [8], 115% in experiment [9] and 101% in [10].

For the compound `COc1ccc(-c2csc(N/N=C/c3c(-c4ccc(S(C)(=O)=O)cc4)nc4ccccn34)n2)cc1`, the growth is 115% in experiment [1]; 106% in experiment [2]; 121% in [3]; 109% in experiment [4]; 99.9% in experiment [5]; 104% in experiment [6]. Also, the growth is 105% in experiment [7], 82.7% in experiment [8], 120% in [9] and 113% in experiment [10].

With `OC1CCc2c(-c3ccc4ncnc(N5CCc6cc(F)c(Cl)cc65)c4c3)cncc21` (stereo not given), the growth in experiment [1] is 56.7%; in experiment [2], 15%; in [3] it was 63.7%; in experiment [4], 50.7%; in experiment [5], 23.1%; in [6], 40.1%. Further, the growth is 50.3% in experiment [7], 43.7% in experiment [8], 82.3% in experiment [9] and 35.8% in [10].

For `O=C1/C(=C/C2=Cc3ccccc3OC2)SC(=S)N1c1ccc(F)cc1`, the growth in experiment [1] is 103%; in experiment [2], 97.2%; in experiment [3], 101%; in [4] it was 105%; in experiment [5], 99.2%; in [6] it was 90.4%. Also, the growth in experiment [7] was 101%; in experiment [8], 96.3%; in experiment [9], 107%; in experiment [10], 104%.

With `Cc1nc(-c2cc3ccccc3oc2=O)ccc1C(=O)/C=C/c1ccc(N2CCOCC2)cc1`, the growth in experiment [1] was 88.3%; in experiment [2], 107%; in [3], 90.8%; in experiment [4], 89.7%; in experiment [5] it was 80%; in experiment [6], 61.4%. Further, the growth in [7] is 91.6%; in experiment [8], 75.3%; in experiment [9], 91.6%; in experiment [10], 91.1%.

On to `CC(C)(C)Nc1nc2c(OCCc3ccccc3)cccn2c1-c1ccc(Cl)cc1`, for which the growth in experiment [1] was 12.4%; in experiment [2], 24.6%; in [3], 32.4%; in [4] it was 16%; in [5], -24.9% (active); in experiment [6], 3.18% (active). Moreover, the growth in [7] was 16%; in [8], 26.9%; in experiment [9] it was -3.99% (active); in [10], 48.2%.

As to `N[C@@H](Cc1cn(-c2c3ccccc3nc3ccccc23)nn1)C(=O)O`, the growth was 103% in experiment [1]; 98.3% in [2]; 96.6% in experiment [3]; 111% in experiment [4]; 108% in [5]; 105% in experiment [6]. Further, the growth is 102% in experiment [7], 105% in experiment [8], 109% in [9] and 105% in [10].

Consider `COc1ccc(Cc2nn(CC(=O)N/N=C/c3ccc(Cl)cc3)c(=O)c3c(C)noc23)cc1`, for which the growth in experiment [1] was 69.8%; in experiment [2], 94.8%; in experiment [3], 70.4%; in [4] it was 64.9%; in experiment [5], 89.5%; in experiment [6] it was 74.4%. In addition, the growth in experiment [7] was 46%; in experiment [8], 52.6%; in [9], 102%; in experiment [10] it was 93%.

With `C/C(=N\NC(N)=O)c1c(O)sc(=O)[nH]c1=O`, the growth in experiment [1] was 101%; in experiment [2], 97.3%; in experiment [3], 96.6%; in experiment [4], 106%; in experiment [5], 104%; in experiment [6], 98.7%. The growth was 98.4% in [7], 104% in [8], 108% in experiment [9] and 110% in experiment [10].

As to `CCN1CCN(S(=O)(=O)c2oc(-c3ccc(Cl)cc3)nc2C#N)CC1`, the growth in [1] is 106%; in [2] it was 96.5%; in [3] it was 108%; in experiment [4], 105%; in experiment [5] it was 36.7%; in experiment [6], -63% (active). The growth in experiment [7] is 95.6%; in experiment [8] it was -49.7% (active); in experiment [9], 65.5%; in experiment [10], 81.7%.

`NS(=O)(=O)c1cccc(Nc2nc(SCC(=O)c3ccc(Cl)cc3)nc3ccccc23)c1`: the growth is 42.5% in experiment [1]; 81.5% in experiment [2]; 36.2% in experiment [3]; 48.4% in experiment [4]; 24.5% in [5]; 59.4% in experiment [6]. Besides, the growth is 79.5% in [7], 74.4% in experiment [8], 105% in experiment [9] and 78.3% in experiment [10].

As to `COc1cc(/C=C/C(=O)c2ccc(Cl)cc2)ccc1Oc1nc(NCCO)nc(N2CCOCC2)n1`, the growth in experiment [1] is 96.5%; in [2], 95.8%; in [3] it was 92.7%; in experiment [4], 106%; in experiment [5], 102%; in experiment [6], 96.8%. Also, the growth in experiment [7] is 103%; in experiment [8], 101%; in [9], 116%; in experiment [10], 107%.

In the case of `CC(=NNc1ncnc2ccccc12)c1ccc(S(C)(=O)=O)cc1`, the growth in experiment [1] is 96.8%; in experiment [2], 100%; in [3] it was 95%; in experiment [4], 108%; in [5], 95.1%; in [6], 100%. Moreover, the growth in experiment [7] was 111%; in [8], 102%; in experiment [9], 113%; in [10], 115%.

For the compound `CN(C)CCCOc1c2ccccc2nc2c1oc1ccc(Cl)cc12`, the growth in experiment [1] was -6.99% (active); in [2], -9.94% (active); in experiment [3], 14.2%; in experiment [4], 4.37% (active); in experiment [5], 3.66% (active); in experiment [6], -57.1% (active). The growth in [7] is -2.75% (active); in experiment [8], 7.33% (active); in [9] it was -24.5% (active); in experiment [10] it was -1.68% (active).

Regarding `CCCC(=O)NC(c1ccc(N(CC)CC)cc1)c1cc(C)c2cccnc2c1O` (stereo not given), the growth in experiment [1] was 1.21% (active); in [2] it was 27.8%; in experiment [3] it was 17.4%; in [4], 1.53% (active); in experiment [5], 46.4%; in experiment [6], 15.9%. Further, the growth in [7] is 28.7%; in [8], 0.0799% (active); in experiment [9] it was 23.1%; in experiment [10], 25.6%.

Take `Cc1ccc(C(=O)Nc2cccc(C(F)(F)F)c2)cc1Nc1nc(-c2cnccn2)nc2c1cnn2C`: the growth in [1] is 71.6%; in experiment [2], 73%; in experiment [3], 46.6%; in experiment [4], 69.9%; in experiment [5], 35.3%; in [6], 73.2%. In addition, the growth in experiment [7] is 70.8%; in experiment [8], 74%; in [9] it was 20.4%; in experiment [10], 96.6%.

Take `N#Cc1ccc(C(=O)CSc2nc(Nc3ccc(S(N)(=O)=O)cc3)c3ccccc3n2)cc1`: the growth in experiment [1] is 105%; in [2], 107%; in [3] it was 99.2%; in [4], 111%; in [5], 111%; in experiment [6], 99.8%. Moreover, the growth is 108% in [7], 105% in experiment [8], 117% in [9] and 107% in experiment [10].
